# Experimental data from PubChem BioAssay AID652208 (Broad Institute, 2013).
# Results with a measured potency or affinity are listed apart. Values without a mark were called inactive.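 Rule for the calls: active = Loss of cell signal with fitted half-effect dose at or below twice the top valid tested dose; inconclusive = Poor fit, or flat fit from -70 to -30 percent; inactive = Half-effect above limit, rising signal, or flat within 30 percent.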
# Assay: viability loss in HEK293T cells – cell-based, cherry-picks, cytotoxicity control for HIV Vif inhibitor project, dose response (AID 652208);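 note: 0% = median neutral control wells and -100% = median staurosporine control wells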
# Conditions: CellTiter-Glo luminescence, 24 h; series mostly up to 26 µM; activity change, negative = cytotoxicity: at the top concentration
row,Compound,"activity change, negative = cytotoxicity [%]"
1,COc1ccc(CC(=O)Nc2ccc(-c3noc(-c4cc(OC)c(OC)c(OC)c4)n3)cc2)cc1,0.981
2,Cc1cc(-c2nnc(SCC(=O)c3ccc(Cl)cc3)o2)no1,-6.3
3,CCOC(=O)Nc1ccc(NCc2ccc(F)cc2)nc1N,-5.02
4,O=C(CCCn1c(=S)[nH]c2ccccc2c1=O)N1CCN(c2cccc(Cl)c2)CC1,-17.7
5,O=C(CCCCCn1c(=S)[nH]c2ccc(N3CCOCC3)cc2c1=O)NCc1ccccc1Cl,-15.5
6,CCn1c(SCc2ccc(C(=O)Nc3nccs3)cc2)nnc1-c1ccc(N)cc1,-14.3
7,COc1cc(-c2cnc3c(NC=O)cc(-c4ccccc4Cl)cn23)cc(OC)c1OC,-15
8,Nc1nonc1-c1nc2ccccc2n1CC(=O)NC1CCCC1,4.56
9,COc1cccc(N2CCN(S(=O)(=O)c3cc4c(cc3C)N(C)CCO4)CC2)c1,-2.23
10,C=CCNc1sc(C(=O)c2ccc(Br)s2)c(N)c1C#N,-3.79
11,O=c1[nH]c(=O)n(Cc2ccco2)c2c1C(C(F)(F)F)(C(F)(F)F)N=C(c1ccco1)N2,-3.38
12,Cc1ccc(NC(=O)/C=C/C(=O)O)c(NC(=O)c2ccccc2)c1,3.16
13,Cc1cc(/C=C2\C(=N)N3C(SCc4ccccc4)=NSC3=NC2=O)c(C)n1Cc1ccccc1,-3.76
14,CC1(C)CC(=O)C2=C(C1)Nc1ccccc1N(C(=O)C1CC1)C2c1ccco1 (configuration not stated),-1.94
15,O=C(CCCOc1ccc(Br)cc1)NNC(=O)c1ccncc1,5.12
16,COc1ccc(-c2nnc(SCC(=O)N3CCCc4ccccc43)o2)cc1OC,-13.4
17,COc1ccc(CN(C(=O)Cn2nnc(-c3ccc(C)o3)n2)C(C(=O)NCC2CCCO2)c2ccco2)cc1 (configuration not stated),-8.44
18,Cc1ccc2c(c1)C1CN(C)CCC1N2S(=O)(=O)c1cccc(C(F)(F)F)c1 (configuration not stated),-8.3
19,COc1ccc(Br)cc1C(=O)Nc1ccc(N2CCCC2)cc1,-15.1

row,Compound,"activity change, negative = cytotoxicity [%]"
1,COc1cc2[nH]c(=O)n(CCCC(=O)NC3CCCCC3)c(=O)c2cc1OC,-1.25
2,CN(Cc1ccccc1)C(=O)CCC1CCN(C(=O)c2ccco2)CC1,-3.47
3,O=C(CN(C(=O)c1csnn1)c1ccc(F)cc1)NCc1ccc2c(c1)OCO2,-5.58
4,COc1cccc(NC(=O)NC2(C(F)(F)F)Oc3ccccc3O2)c1,-13.2
5,O=C(CSc1nnc(CNc2ccc(F)cc2)o1)c1ccccc1,4.08
6,CCOC(=O)C[C@@H](C#N)NC(=O)[C@@H]1CCCN1C(=O)[C@@H](NC(=O)c1ccc(N)c(Cl)c1)C(C)(C)C,-8.24
7,CN(C)c1ccc(/C=C/C(=O)c2ccc3c(c2)OCO3)cc1,-23.4
8,COc1c2occc2c(OC)c2c(=O)cc(C)oc12,-0.016
9,CC(=O)Nc1cc(NC(=O)C2C3C=CC(C3)C2C(=O)O)ccc1Cl (configuration not stated),-1.62
10,COc1ccc(C(=O)Nc2cc(OC)c(NC(=O)Nc3ccccc3)cc2OC)cc1,-5.66
11,COc1ccc(-c2cc(C(F)(F)F)n3nc(C(=O)NCc4ccco4)c(Cl)c3n2)cc1,-23.3
12,COc1ccc(OC)c(/C=C/c2nc3ccccc3[nH]c2=O)c1,-29.7
13,COC(=O)c1sc(-c2ccc(Cl)cc2)cc1NC(=O)CSCC(=O)O,-1.52
14,CCOc1ccc2nc(NS(=O)(=O)Cc3ccccc3)sc2c1,-21.3
15,CC(C)(C)NC(=O)NC(=O)COc1ccccn1,5.18
16,COc1ccc(-c2coc3cc(O)ccc3c2=O)cc1,9.33
17,CCC(C)NC(=O)Cn1c(=O)n(-c2ccccc2)c(=O)c2ccc(C(=O)NCc3ccco3)cc21 (configuration not stated),-1.22
18,CCN1CCN(c2cc(=O)n(-c3cc(Cl)ccc3C)c(=O)[nH]2)CC1,4.9
